Article PMC4336329 (PLoS ONE, 2015)
Hit rate of the full screen: of about 310,000 compounds, about 2,200 (0.71%) showed an effect of 50% or more. Effects have a minus sign here. The list comes from a sample in which strong results are over-represented; it also holds similar structures and randomly drawn compounds.

What follows are molecules tested against human ether-à-go-go-related gene (hERG) potassium channel (human, UniProt Q12809) (assay: primary screen, population patch clamp on CHO cells stably expressing hERG; higher = less effect of the substance).
human ether-à-go-go-related gene (hERG) potassium channel, sequence (Q12809 whole entry, looked up): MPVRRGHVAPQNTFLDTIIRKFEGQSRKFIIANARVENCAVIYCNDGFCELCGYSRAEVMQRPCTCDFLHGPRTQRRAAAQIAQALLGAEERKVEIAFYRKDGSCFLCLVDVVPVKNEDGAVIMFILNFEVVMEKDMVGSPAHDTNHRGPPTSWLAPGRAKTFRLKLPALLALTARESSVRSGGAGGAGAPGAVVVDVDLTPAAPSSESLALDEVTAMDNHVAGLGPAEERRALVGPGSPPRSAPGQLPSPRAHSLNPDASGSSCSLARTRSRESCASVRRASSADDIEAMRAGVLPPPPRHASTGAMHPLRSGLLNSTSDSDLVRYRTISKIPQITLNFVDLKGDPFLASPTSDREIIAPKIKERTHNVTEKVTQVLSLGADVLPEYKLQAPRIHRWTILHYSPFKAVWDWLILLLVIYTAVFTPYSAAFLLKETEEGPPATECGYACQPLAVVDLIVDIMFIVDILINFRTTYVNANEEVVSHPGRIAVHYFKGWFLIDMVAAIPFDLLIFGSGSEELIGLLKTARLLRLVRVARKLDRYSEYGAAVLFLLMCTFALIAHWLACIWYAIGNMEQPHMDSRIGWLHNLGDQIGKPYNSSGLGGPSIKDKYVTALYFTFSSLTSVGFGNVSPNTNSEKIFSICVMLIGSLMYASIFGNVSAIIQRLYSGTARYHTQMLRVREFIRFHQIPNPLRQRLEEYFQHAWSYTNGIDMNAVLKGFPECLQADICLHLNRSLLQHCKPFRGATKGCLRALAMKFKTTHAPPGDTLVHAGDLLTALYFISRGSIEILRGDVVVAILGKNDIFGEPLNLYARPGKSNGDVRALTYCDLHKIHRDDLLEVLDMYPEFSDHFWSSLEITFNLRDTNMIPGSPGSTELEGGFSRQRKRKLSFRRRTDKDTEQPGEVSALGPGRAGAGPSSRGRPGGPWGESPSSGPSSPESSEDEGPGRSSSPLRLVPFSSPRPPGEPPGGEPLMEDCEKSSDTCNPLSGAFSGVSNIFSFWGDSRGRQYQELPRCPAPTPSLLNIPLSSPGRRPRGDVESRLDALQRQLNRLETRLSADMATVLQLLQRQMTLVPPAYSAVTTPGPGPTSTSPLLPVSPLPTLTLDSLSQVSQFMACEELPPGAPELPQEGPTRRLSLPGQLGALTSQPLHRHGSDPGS

Compound	hERG current change (%, negative = inhibition) at 1uM [%]
Cc1cc(C)n(-c2nc(Nc3ccccc3)nc(-n3nc(C)cc3C)n2)n1	12.1
Cc1ccc(S(=O)(=O)Nc2ccc3c(c2)nc(CN2CCCC2)n3C)cc1	-9.18
COc1cccc(N2CCN(S(=O)(=O)c3c(C)[nH]c(C)c3C(=O)N3CCCCC3)CC2)c1	15.2
COc1ccc(C2CC(=O)N(CCC[NH+](C)CCc3ccc(OC)c(OC)c3)C2)cc1.O=C([O-])C(=O)[O-] (stereo not drawn)	-72.9
CCS(=O)(=O)N1CCN(Cc2ccc([N+](=O)[O-])cc2)CC1.O=C(O)C(=O)O	9.38
CCCCNCC(=O)Nc1ccc(NC(=O)CNCCCC)cc1	16.2
Cl.OCCNc1nc(N2CCN(Cc3ccccc3)CC2)nc2ccccc12	-28.6
Cc1ccc(=O)n(C(C(=O)NCc2ccco2)C(=O)c2ccc(F)cc2)c1 (stereo not drawn)	6.1
CCCCOC(=O)c1nc(Cl)c(Cl)c(N)c1Cl	12
CC(=O)Nc1ccc(-c2nnn(CC(=O)c3ccccc3)n2)cc1Cl	8.22
COc1ccccc1OCC(O)Cn1c(=N)n(Cc2ccccc2)c2ccccc21.Cl (stereo not drawn)	-39.6
Cl.N=c1n(CCN2CCCCC2)c2ccccc2n1CC(O)c1cccc(Br)c1 (stereo not drawn)	-41.7
COCc1cc(CN2CCN(CCc3ccccc3)C(CCO)C2)ccc1OC (stereo not drawn)	-32.3
CCC(C)(C(=O)NC1CCCCC1)N(CC1CCCO1)C(=O)CNC(=O)c1ccccc1 (stereo not drawn)	9.5
CN1CCN(C(=O)/C(=C\c2ccc3c(c2)OCO3)NC(=O)c2cccs2)CC1	-75.6
COc1ccccc1NC(=O)c1ccc(COc2ccccc2Br)o1	13.8
CCOc1ccc(NC(=O)CN2CCN(CC(=O)Nc3ccc(F)c(F)c3)CC2)cc1	-87.9
CC(=O)Nc1cccc(C(=O)OCc2ccc([N+](=O)[O-])cc2)c1	-13.5
COCCn1c(=N)c(C(=O)NCCc2ccc(OC)cc2)cc2c(=O)n3cccc(C)c3nc21	-95.4
COc1ccc(NC(=O)/C=C/c2ccc(C)o2)cc1S(=O)(=O)N1CCOCC1	3.88
CCOC(=O)c1ccc(NC(=S)N(CCCN2CCCC(C)C2)Cc2ccco2)cc1 (stereo not drawn)	-42.8

Compound	hERG current change (%, negative = inhibition) at 1uM [%]
CC1CCCN(CCCOc2ccc([N+](=O)[O-])cc2)C1.O=C(O)C(=O)O (stereo not drawn)	-77.4
COc1cc(C(=O)N2CCN(C/C=C/c3ccccc3)CC2)cc(OC)c1OC	-2.2
CC1CCN(CCCNC(=O)c2ccc(CSCc3cccc(Cl)c3)o2)CC1	-62.4
O=C(c1ccc(CNc2c(N3CCCC3)c(=O)c2=O)cc1)N1CCc2ccccc2C1	-3.76
CCOC(=O)C1(CC2CC2)CCN(Cc2cn(C)c3ccccc23)CC1	12.2
O=C(CN(Cc1ccccc1)S(=O)(=O)c1ccc(Br)cc1)NCC1CCCO1 (stereo not drawn)	-80.5
O=C(c1cccc(C(F)(F)F)c1)N1CCN(CCc2ccccc2)CC1	1.81
COc1ccc(OC)c(-c2csc(N(Cc3ccco3)C(=O)c3cccs3)n2)c1	-0.179
O=C(NC1CC2CCCC(C1)N2Cc1cccs1)c1ccc([N+](=O)[O-])cc1 (stereo not drawn)	-78.6
COc1ccc(CN(C)S(=O)(=O)c2nnc(NC(=O)c3cccc(F)c3)s2)cc1OC	6.86
COc1cccc(C(=O)N/N=C/c2ccc(OC3CSC3)cc2)c1	12.7
O=C(CN1CCN(C(=O)c2ccccc2)CC1)Nc1ncc(Br)cc1Br	-84.9
O=S(=O)(Nc1nc2ccccc2nc1NCCN1CCOCC1)c1cccc(Cl)c1	8.11
CC1CCCCN1C(=O)C(Cc1ccccc1)N1C(=O)C2CCCCC2C1=O (stereo not drawn)	10.7
CC(/C=N/NC(=O)c1cc(-c2ccncc2)nc2ccccc12)=C\c1ccco1	0.477
CCN1CCN(c2ncnc3sc(C)c(-c4ccccc4)c23)CC1	-25.9
COc1ccccc1C1CCN(Cc2ccc(C)cc2)CC1	-61.2
COc1cc(C)nc(N(C)S(=O)(=O)c2ccccc2Cl)n1	7.72
OCCC1CN(Cc2cccc3nccnc23)CCN1C1CCCC1 (stereo not drawn)	3.17
Cc1ccc(NC(=O)c2ccc(CSc3nnc(C)s3)cc2)c(C)c1	9.08
Cn1cccc1/C=N/N1CCN(c2ccccc2)CC1	18.1

Compound	hERG current change (%, negative = inhibition) at 1uM [%]
Cc1ccc(S(=O)(=O)c2cc3c(=O)n4cccc(C)c4nc3n(C3CCCCC3)c2=N)cc1	8.4
CC(=O)N1CCN(c2ccc([N+](=O)[O-])cc2)CC1	-26
Cc1ccn2c(=O)nc(SCC(=O)N3CCCCCC3)nc2c1	19.6
Cc1cc(C)cc(NC(=O)c2ccccc2NC(=O)CCC(=O)O)c1	7.41
COc1ccc(CCNC(=O)CC(c2ccccc2)c2cccc(C)c2O)cc1OC (stereo not drawn)	6
COc1ccc(/C=C(\NC(=O)c2ccc(Cl)cc2)C(=O)NCCCN2CCOCC2)cc1OC	9.09
O=C(c1cc([N+](=O)[O-])ccc1N1CCOCC1)N1CCOCC1	12.4
CCn1c(/C=C/Nc2ccccc2)[n+](CC)c2cc(Cl)c(Cl)cc21.[I-]	-87.2
Cc1cccnc1NC(=O)Nc1cccc2ccccc12	0.589
CCOC(=O)N1CCC(N2CCCC(C(=O)c3cccc(OC)c3)C2)CC1 (stereo not drawn)	-13.2
CN1CCN(C(c2ccc(C(F)(F)F)cc2)c2ccc3cccnc3c2O)CC1 (stereo not drawn)	7.36
O=C(N=C1SCC(=O)N1c1ccccc1)c1ccco1	-1.23
CCOC(=O)c1cc2c(=O)n3cccc(C)c3nc2n(Cc2ccco2)c1=NC(=O)c1ccccc1	0.671
O=C(c1cccc([N+](=O)[O-])c1)N1CCN(C(=O)c2ccco2)CC1	0.101
CCc1cc(C(=O)COc2ccc(F)cc2)c(O)cc1O	5.76
COc1ccc(NC(=O)CN2C(=O)C(C)SC(C)C2=O)cc1 (stereo not drawn)	6.14
CC(Cc1ccccc1Sc1ccc(O)cc1)N(C)C.CCO.Cl (stereo not drawn)	-73.1
CCN(CC1CCCN(CCc2cccc(OC)c2)C1)C(=O)c1ccoc1C (stereo not drawn)	-27.8
O=C(CCN1C(=O)c2ccccc2C1=O)NC(=S)Nc1ccccc1Cl	5.29
CCOc1ccc(C(=O)Nc2c(C(=O)N3CCC(N4CCCCC4)CC3)oc3ccccc23)cc1	-82
COCCn1c(=N)c(C(=O)NCc2ccco2)cc2c(=O)n3cc(C)ccc3nc21	-92

Compound	hERG current change (%, negative = inhibition) at 1uM [%]
O=C(NCCNc1ccccc1[N+](=O)[O-])c1cc(F)c(F)cc1Cl	-2.68
COC(=O)c1ccc(N2CCOCC2)c(NC(=O)c2cccs2)c1	0.514
COCCCC1CCN(C(=O)C2CCC(=O)N(CC3CCCCC3)C2)CC1 (stereo not drawn)	2.85
COc1ccc(C(=O)c2c3ccc([N+](=O)[O-])cc3[n+]([O-])n2CCC[NH3+])cc1.[Cl-]	-13.5
CCOc1ccccc1CN1CCN(C/C=C/c2ccc(OC)cc2)CC1CCO (stereo not drawn)	-13.6
CC(C)c1ccc(-c2nc(N3CCCCCC3)nc3n[nH]c(N)c23)cc1	10.2
Br.CCOC(=O)CN1C2=NCCN2c2ccccc21	15.4
COc1ccc(/C=C(\NC(=O)c2ccc(C)cc2)C(=O)NCCCn2ccnc2)cc1OC	12.1
CCCn1c(N2CCN(Cc3ccc(Cl)cc3)CC2)nc2ccccc21.Cl	-4.77
O=C1CC(c2ccc(S(=O)(=O)NC3CC3)cc2)CN1 (stereo not drawn)	2.43
CCOc1ccc(CN2CCC(Cc3ccccc3)CC2)cc1	-76.8
CC(C)(C)OC(=O)NCCCCCc1nnc(SCC(=O)Nc2cccc(Cl)c2)o1	-1.82
O=C(N/C(=C\c1ccc2c(c1)OCO2)C(=O)N1CCOCC1)c1cccs1	-18.7
CCOc1cc(C)ccc1OCc1nnc(SCC(=O)c2cccc([N+](=O)[O-])c2)n1CC	-1.84
CCOc1ccc(Nc2ncnc3c2cnn3Cc2ccccc2)cc1	8.72
O=C(COc1ccc(Br)cc1Cl)NC1CCN(Cc2ccccc2)CC1	-16.4
CCOC(=O)Nc1ccc2c(c1)Nc1ccccc1S2	9.07
N#Cc1ccc(CN2CCN(C(=O)c3ccc(S(=O)(=O)N4CCCCCC4)cc3)CC2)cc1	-5.24
Cc1ccc(C)c(-n2c(C)nc3ccccc3c2=O)c1	13.2
O=C(O)C(=O)O.c1ccc(-c2ccccc2OCCCN2CCCC2)cc1	-49.4
NC(=S)Nc1cccc2cc3ccccc3cc12	0.594
